Where “and” joins values, the source holds several entries; their conditions need not be identical. Equal values may be shown once. Unmarked numbers belong to inactive results. Inconclusive results are not listed. A call without a number means that no potency is given here. Calls of active or inactive are those of the source. Unless noted, calls follow the shape of the dose curve; as a rule, active = well fitted curve in the direction sought with a large enough effect in the repeat runs; inconclusive = weak or mixed curves; inactive = no such curve, though single readings can be large; an effect the other way counts as inactive or inconclusive.
Assays:
[1] = qHTS assay for small molecules that induce genotoxicity in human embryonic kidney cells expressing luciferase-tagged ATAD5 (AID 651632); also: nearly all actives have a fitted effect of over 15% in size
How it was run: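 Test compounds were delivered by pin tool onto HEK293T reporter cells (2,000/well) expressing ATAD5 fused to luciferase. After 16 hr at 37C, 5% CO2, Amplite was added for 30 min at room temperature and luminescence was measured.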

[2] = qHTS assay for small molecule agonists of the p53 signaling pathway - cell viability (AID 651633; calls by dose curve; also: nearly all actives have a fitted effect of over 30% in size; also: potency is read from the fitted curve at half-maximal effect)
How it was run: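 Viability counter-read: CellTiter-Glo luminescence (30 min, room temperature) in the same p53RE-bla plates. These plates had been exposed to compounds for 16 h at 37 C.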

[3] = qHTS assay for small molecules that induce genotoxicity in human embryonic kidney cells expressing luciferase-tagged ATAD5 - cell viability (AID 651634; calls by dose curve; also: nearly all actives have a fitted effect of over 25% in size; also: potency is read from the fitted curve at half-maximal effect)
How it was run: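 Quantitative high-throughput format. HEK293T cells expressing ATAD5 fused to luciferase were plated at 2,000 cells/well and treated 15.5 hr with compound versus DMSO. Viability was determined by fluorescent live-cell protease substrate, 30 min at 37C.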

[4] = qHTS assay for small molecule disruptors of the mitochondrial membrane potential - cell viability (AID 720634; calls by dose curve;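 also: human HepG2 liver cancer cells; nearly all actives have a fitted effect of over 20% in size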)
How it was run: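 Same-well counter-screen: following the MMP dye addition, CellTiter-Glo was added to 1 hr compound-treated HepG2 cells and luminescence read after 30 min at room temperature.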

[5] = qHTS assay for small molecule disruptors of the mitochondrial membrane potential (AID 720635); also: potency is read from the fitted curve at half-maximal effect
How it was run: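 Mitochondrial membrane potential tracked with Mito-MPS dye, red aggregates (ex 540/em 590 nm) against green monomers (ex 490/em 535 nm). Compound treatment 1 hr at 37C, dye 30 min in HepG2.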

[6] = qHTS assay to test for compound auto fluorescence at 590 nm (red) in HepG2 cells (AID 720674)
How it was run: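 Red autofluorescence (Ex/Em 540/590 nm, Rose Bengal sodium equivalents) was measured in HepG2 cells, 2,000 per well in MEM plus 10% FBS, plated overnight at 37 C. Readings were taken 1 hr after adding 23 nL compound or DMSO, at 37 C and 5% CO2.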

[7] = qHTS assay to test for compound auto fluorescence at 535 nm (green) in HepG2 cells (AID 720675)
[8] = qHTS assay to test for compound auto fluorescence at 460 nm (blue) in HEK293 cells (AID 720678)
How it was run: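 HEK293, 2,000 cells/well, 10% dialyzed FBS; attach 4-5 hr 37C; pin compound or DMSO; o/n 37C/5% CO2; fluorescence 405/460 nm; triamterene-equivalent units.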

[9] = qHTS assay to test for compound auto fluorescence at 590 nm (red) in HEK293 cells (AID 720679)
How it was run: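 Intensity at 540nm excitation and 590nm emission is reported as Rose Bengal sodium-equivalent autofluorescence. Measurements followed overnight exposure (37C, 5% CO2) of HEK293 cells, 2,000 per well, to 23 nL compound.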

[10] = qHTS assay to test for compound auto fluorescence at 535 nm (green) in HEK293 cells (AID 720680)
[11] = qHTS assay to test for compound auto fluorescence at 460 nm (blue) in HEK293 cell free culture (AID 720681)
How it was run: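 Blue fluorescence (Ex 405/Em 460 nm, triamterene-equivalent) was read immediately after pin transfer of compound or DMSO into medium (DMEM, 10% FBS) without cells.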

[12] = qHTS assay to test for compound auto fluorescence at 535 nm (green) in HEK293 cell free culture (AID 720682)
How it was run: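 No cells present: wells hold DMEM supplemented with 10% FBS, into which compound or vehicle is pinned. Green emission is then recorded (485 nm excitation, 535 nm emission) and scaled to fluorescein.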

[13] = qHTS assay to test for compound auto fluorescence at 590 nm (red) in HEK293 cell free culture (AID 720683)
How it was run: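 Red-channel autofluorescence of compounds in culture medium (DMEM, 10% FBS), no cells, measured at 540/590 nm. Rose Bengal sodium is the reference fluorophore for equivalence.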

[14] = qHTS assay to test for compound auto fluorescence at 590 nm (red) in HepG2 cell free culture (AID 720684)
How it was run: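 Cell-free; medium MEM + 10% FBS; compound or DMSO added by pintool; read Ex 540/Em 590 nm; Rose Bengal sodium as red reference fluorophore.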

[15] = qHTS assay to test for compound auto fluorescence at 460 nm (blue) in HepG2 cell free culture (AID 720685)
How it was run: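 Cell-free plates of MEM plus 10% FBS received 23 nL compound or DMSO vehicle; blue-channel (405/460 nm) intensity scored against triamterene as reference fluorophore.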

[16] = qHTS assay to test for compound auto fluorescence at 535 nm (green) in HepG2 cell free culture (AID 720686)
[17] = qHTS assay to test for compound auto fluorescence at 460 nm (blue) in HepG2 cells (AID 720687)
How it was run: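 Blue-channel autofluorescence (Ex/Em 405/460 nm, triamterene-equivalent) was measured after 1 hr compound exposure at 37 C, 5% CO2. Cells were HepG2, plated overnight at 37 C in MEM plus 10% FBS.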

[18] = biological target: Glucocorticoid receptor (Homo sapiens) (UniProt P04150); assay: qHTS assay to identify small molecule agonists of the glucocorticoid receptor (GR) signaling pathway (AID 720691; active = well fitted activation curve with a large enough effect in the signal ratio in the repeat runs, not every such curve was filed as active; the % refers to the signal ratio); conditions: GR-bla HeLa, beta-lactamase reporter ratio, 18 h; activation: at 62.4 µM (top of the series) unless noted
Glucocorticoid receptor (Homo sapiens), sequence (P04150 whole entry, looked up): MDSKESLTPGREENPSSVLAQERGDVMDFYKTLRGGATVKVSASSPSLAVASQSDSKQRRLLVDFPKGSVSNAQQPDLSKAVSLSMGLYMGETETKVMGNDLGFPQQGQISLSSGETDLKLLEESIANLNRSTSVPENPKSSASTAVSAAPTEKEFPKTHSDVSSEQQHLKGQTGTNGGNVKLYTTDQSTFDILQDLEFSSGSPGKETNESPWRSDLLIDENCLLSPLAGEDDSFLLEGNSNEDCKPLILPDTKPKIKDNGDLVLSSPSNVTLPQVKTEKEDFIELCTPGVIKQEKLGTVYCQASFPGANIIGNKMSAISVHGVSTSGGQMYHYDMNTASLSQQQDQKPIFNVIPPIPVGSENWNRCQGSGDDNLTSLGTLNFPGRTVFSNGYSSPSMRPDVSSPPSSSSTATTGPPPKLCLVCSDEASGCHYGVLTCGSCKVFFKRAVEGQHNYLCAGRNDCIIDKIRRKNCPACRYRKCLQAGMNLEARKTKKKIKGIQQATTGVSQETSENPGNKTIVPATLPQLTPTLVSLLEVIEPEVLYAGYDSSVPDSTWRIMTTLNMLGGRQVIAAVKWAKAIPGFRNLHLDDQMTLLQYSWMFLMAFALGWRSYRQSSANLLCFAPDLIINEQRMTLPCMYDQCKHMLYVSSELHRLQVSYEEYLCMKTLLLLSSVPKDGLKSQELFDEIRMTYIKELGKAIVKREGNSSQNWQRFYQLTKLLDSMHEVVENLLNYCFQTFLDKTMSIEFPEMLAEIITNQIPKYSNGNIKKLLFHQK
How it was run: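 A HeLa cervical cancer line expressing GR and a glucocorticoid response element-driven beta-lactamase gene is treated with compounds for 18 h; LiveBLAzer B/G FRET substrate is then applied and fluorescence read.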

[19] = biological target: Glucocorticoid receptor (Homo sapiens) (UniProt P04150); assay: qHTS assay to identify small molecule antagonists of the glucocorticoid receptor (GR) signaling pathway (AID 720692; active = well fitted inhibition curve with a large enough effect in the signal ratio in the repeat runs, not every such curve was filed as active; the % refers to the signal ratio; also: potency is read from the fitted curve at half-maximal effect)
How it was run: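 GRE-bla HeLa line, dex-stimulated (5 nM final). Compound exposure 18 h, 37 C. Beta-lactamase FRET read after 2 h RT substrate.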

[20] = qHTS assay for small molecule agonists of the p53 signaling pathway (AID 651631; calls by dose curve; also: nearly all actives have a fitted effect of over 15% in size; also: potency is read from the fitted curve at half-maximal effect)
How it was run: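 Agonist mode screen using a stably integrated beta-lactamase gene under p53 response elements in HCT-116 cells. Compound exposure lasts 16 h at 37 °C; fluorescence intensity is measured following 2 h FRET substrate loading.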

Structure (SMILES): CCCCCCCCCc1ccc(OCCOCCO)cc1
- Potency [1]: inactive
- Potency [2]: 29.8 µM (active)
- Potency [3]: 18.8 µM (active)
- Potency [4]: inactive
- Potency [5]: 10.6 µM (active) and 1.44 µM (active)
- Potency [6]: inactive
- Potency [7]: inactive
- outcome [8]: inactive
- Potency [9]: inactive
- outcome [10]: inactive
- outcome [11]: inactive
- outcome [12]: inactive
- Potency [13]: inactive
- Potency [14]: inactive
- outcome [15]: inactive
- Potency [16]: inactive
- outcome [17]: inactive
- Potency [18]: inactive

Structure (SMILES): CCC(C)(C)CC
- Potency [1]: inactive
- Potency [2]: inactive
- Potency [3]: inactive
- Potency [4]: inactive
- Potency [6]: inactive
- Potency [7]: inactive
- outcome [8]: inactive
- Potency [9]: inactive
- outcome [10]: inactive
- outcome [11]: inactive
- outcome [12]: inactive
- Potency [13]: inactive
- Potency [14]: inactive
- outcome [15]: inactive
- Potency [16]: inactive
- outcome [17]: inactive
- Potency [18]: inactive
- Potency [19]: inactive

Structure (SMILES): CCCn1cnc2c1c(=O)n(CCCCC(C)=O)c(=O)n2C
- Potency [20]: inactive
- Potency [2]: inactive
- Potency [3]: inactive
- Potency [4]: inactive
- Potency [5]: inactive
- Potency [6]: inactive
- Potency [7]: inactive
- Potency [9]: inactive
- outcome [10]: inactive
- outcome [11]: inactive
- Potency [14]: inactive
- outcome [15]: inactive
- Potency [16]: inactive
- outcome [17]: inactive
- Potency [18]: inactive
- Potency [19]: inactive

Structure (SMILES): COc1cc2nc(N(C)CCCNC(=O)C3CCCO3)nc(N)c2cc1OC (configuration not stated)
- Potency [1]: inactive
- Potency [2]: inactive
- Potency [3]: inactive
- Potency [4]: inactive
- Potency [5]: inactive
- fluorescence, relative to Rose Bengal [6]: -0.119% [at 18.6 µM]
- fluorescence, % of fluorescein control [7]: -0.0701% [at 18.6 µM]
- fluorescence, % of triamterene [8]: -0.108% [at 18.6 µM]
- fluorescence, % of fluorescent control [9]: -0.585% [at 18.6 µM]
- fluorescence, % of fluorescein [10]: -0.0302% [at 18.6 µM]
- fluorescence, % of fluorescent control [11]: -0.0154% [at 18.6 µM]
- activity change [12]: -0.131% [at 18.6 µM]
- fluorescence, % of fluorescent control [13]: -0.206% [at 18.6 µM]
- fluorescence, % of Rose Bengal [14]: -0.324% [at 18.6 µM]
- fluorescence, % of fluorescent control [15]: -0.0022% [at 18.6 µM]
- fluorescence, % of fluorescein control [16]: -0.0969% [at 18.6 µM]
- Potency [18]: inactive
- Potency [19]: inactive

Structure (SMILES): CC(C)(C)Cl
- Potency [1]: inactive
- Potency [2]: inactive
- Potency [3]: inactive
- Potency [4]: inactive
- Potency [5]: inactive
- Potency [6]: inactive
- Potency [7]: inactive
- outcome [8]: inactive
- Potency [9]: inactive
- outcome [10]: inactive
- outcome [11]: inactive
- outcome [12]: inactive
- Potency [14]: inactive
- outcome [15]: inactive
- Potency [16]: inactive
- outcome [17]: inactive

Structure (SMILES): CCn1cc(C(=O)O)c(=O)c2cnc(N3CCNCC3)nc21
- Potency [20]: inactive
- Potency [2]: inactive
- Potency [4]: inactive
- Potency [5]: inactive
- fluorescence, relative to Rose Bengal [6]: 0.305% [at 18.6 µM]
- fluorescence, % of fluorescein control [7]: -0.0874% [at 18.6 µM]
- fluorescence, % of fluorescent control [9]: -0.324% [at 18.6 µM]
- fluorescence, % of fluorescein [10]: 0.0376% [at 18.6 µM]
- fluorescence, % of fluorescent control [11]: 6.27% [at 18.6 µM]
- activity change [12]: 0.0637% [at 18.6 µM]
- fluorescence, % of Rose Bengal [14]: -0.185% [at 18.6 µM]
- fluorescence, % of fluorescent control [15]: 0.0041% [at 18.6 µM]

Structure (SMILES): C=CC(=O)OCCOc1ccccc1
- Potency [20]: 68.5 µM (active)
- Potency [3]: inactive
- Potency [4]: inactive
- Potency [7]: inactive
- outcome [8]: inactive
- Potency [9]: inactive
- outcome [10]: inactive
- outcome [11]: inactive
- outcome [12]: inactive
- Potency [13]: inactive
- Potency [14]: inactive
- outcome [15]: inactive
- Potency [16]: inactive
- outcome [17]: inactive
- Potency [19]: 21.9 µM (active)

Structure (SMILES): COc1ccc(-c2nc3ccc(C4=NNC(=O)CC4C)cc3[nH]2)cc1 (configuration not stated)
- Potency [20]: 11.9 µM (active)
- Potency [4]: inactive
- Potency [6]: inactive
- Potency [7]: inactive
- outcome [8]: inactive
- Potency [9]: inactive
- outcome [11]: inactive
- outcome [12]: inactive
- Potency [13]: inactive
- Potency [14]: inactive
- outcome [15]: inactive
- Potency [16]: inactive
- outcome [17]: inactive
- Potency [18]: inactive

From PubChem BioAssay (Tox21)
